Results from PubChem BioAssay AID651820 (National Center for Advancing Translational Sciences (NCATS), 2012).
About 12,000 (3.5%) of roughly 340,000 compounds were called active. Roughly 18% stayed inconclusive and do not appear here. Calls follow the shape of the dose curve; as a rule, active = well fitted inhibition curve with a large enough effect; inconclusive = small, poorly fitted or top-dose-only effect, or another doubt; inactive = no such curve, though single readings can be large or run the other way. This excerpt belongs to a sample that is enriched for actives.

Assay: qHTS Assay for Inhibitors of Hepatitis C Virus (HCV)
Settings: Huh7.5.1 HCVcc-Cre infection, luciferase reporter, 44 h; series mostly up to 41.8 µM; activity change, negative = inhibition: at the top concentration
Procedure, shortened: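 1,000 cells/well; 4 h culture; + compound; + HCVcc-Cre (~0.5 moi); 44 h; luciferase substrate, RT 15 min; read 15 sec.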
% is scaled to controls: 0 for no effect and ±100 for the full control effect; potency is read from the fitted curve at half-maximal effect.

Row | SMILES | activity change, negative = inhibition | Potency
1 | O=C(NCc1ccccc1)C1=C[C@@H](c2ccccc2)C[C@@H](OCCCCO)O1 | 6.06% (inactive) | –
2 | COc1ccc(N=C2C=CC(=O)O2)cc1 | 2.73% (inactive) | –
3 | COc1cc2ccccc2cc1C(=O)N1CCOCC1 | -2.47% (inactive) | –
4 | COc1ccccc1OCCNC(=O)c1cc([N+](=O)[O-])cc([N+](=O)[O-])c1 | 10.3% (inactive) | –
5 | Cc1ccc2nc(-c3ccncc3)cc(C(=O)Nc3ccncc3)c2c1 | 5.09% (inactive) | –
6 | CC(=O)Nc1ccc(S(=O)(=O)N2CCN(c3ccc([N+](=O)[O-])c(NCCN4CCOCC4)c3)CC2)cc1 | -11.2% (inactive) | –
7 | O=C(/C=C/c1ccco1)Nc1ccc(Oc2ccccc2)cc1 | – | 14.1 µM (active)
8 | N#C/C(=C/c1ccc(-c2ccccc2[N+](=O)[O-])o1)C(=O)NCCN1CCCCC1 | -12.9% (inactive) | –
9 | Cc1ccc(NS(=O)(=O)c2ccc(-c3coc(C)n3)cc2)c(C)c1 | – | 11.2 µM (active)
10 | COC(=O)c1sccc1NC(=O)c1cc(OC)c(OC)c(OC)c1 | -10.6% (inactive) | –
11 | CCOC(=O)C1CCCN(C(=O)CSc2nnc3nc(C)cc(C)n23)C1 (stereo unspecified) | -5.06% (inactive) | –
12 | CCCOc1ccc(C(=O)CCC(=O)OC(C)C(=O)Nc2ccc(NC(C)=O)cc2)cc1 (stereo unspecified) | 26.7% (inactive) | –
13 | CCOC(=O)CNC(=O)CSc1nnc(COc2ccc(Cl)cc2)n1CC | 15.3% (inactive) | –
14 | CCOC(=O)C1=C(C)N=C2c3ccccc3C(=O)C2C1c1ccc(Br)cc1 (stereo unspecified) | -21.8% (inactive) | –
15 | O=C(/C=C/c1ccccc1[N+](=O)[O-])NCC1CCCO1 (stereo unspecified) | 11.4% (inactive) | –
16 | Cc1cccc(NC(=O)c2sc3nc4c(c(-c5ccco5)c3c2N)CCC4)c1 | -12.9% (inactive) | –
17 | CCCCOC(=O)Cn1c(=N)n(CCN(CC)CC)c2ccccc21 | 6.51% (inactive) | –
18 | CCc1cccc(NC(=S)N(CCN(C)C)C2CCN(C(C)C)CC2)c1 | – | 8.91 µM (active)
19 | CN(CC(=O)Nc1ccc(F)cc1)CC(=O)N1CCCCC1 | -1.19% (inactive) | –
20 | COc1cccc(C(=O)NNC(=O)c2cccc(F)c2)c1 | 13.8% (inactive) | –
21 | CNC(=O)c1cccc2nc3ccccc3nc12 | – | 11.2 µM (active)
22 | CCN1CCN(c2c(Cl)cccc2NC(=O)c2ccc(Br)o2)CC1 | -19.6% (inactive) | –

Row | SMILES | activity change, negative = inhibition | Potency
23 | Cc1ccc(S(=O)(=O)CCC(=O)OCC(=O)N(C)Cc2ccccc2)cc1 | 10.4% (inactive) | –
24 | COC(=O)c1ccc(CNC(=O)c2ccc(S(=O)(=O)N3CCCCCC3)cc2)cc1 | 4.24% (inactive) | –
25 | O=c1c2ccccc2nc2n1C(CSc1ccc(F)cc1)CN2 (stereo unspecified) | 12.2% (inactive) | –
26 | COc1cccc(NC(=O)CS(=O)(=O)c2cn(CC(=O)N3CCOCC3)c3ccccc23)c1 | 10.8% (inactive) | –
27 | O=[N+]([O-])c1cccc(C=NN=Cc2ccccc2O)c1 | -9.27% (inactive) | –
28 | C[C@H](CO)N1C[C@H](C)[C@@H](CN(C)C(=O)Nc2ccc3c(c2)OCO3)Oc2c(cccc2N(C)C)C1=O | 4.83% (inactive) | –
29 | Cc1cn(C2CC(O)C(CO)O2)c(=O)n(CCCc2ccccc2)c1=O (stereo unspecified) | 34.1% (inactive) | –
30 | Cn1nc(-c2ccccc2)c2cc([N+](=O)[O-])ccc21 | – | 12.6 µM (active)
31 | CC1Sc2ccc(C(=O)NCc3ccccc3Cl)cc2NC1=O (stereo unspecified) | 14.3% (inactive) | –
32 | CC1C(=O)Nc2ccc(S(=O)(=O)N3CCN(c4ccccc4F)CC3)cc2NC1=O (stereo unspecified) | -29.1% (inactive) | –
33 | O=C(CN1CCN(c2ccccc2O)CC1)NC(=O)NCc1ccccc1 | -28.3% (inactive) | –
34 | CCCCNS(=O)(=O)CCNCc1ccccc1OC | 5.73% (inactive) | –
35 | COc1ccc(CNC(=O)C[C@H]2C[C@H](C(=O)N3CCOCC3)[C@@]3(C)c4[nH]c5cc(CCC(=O)N(C)C)ccc5c4CCN3C2=O)cc1OC | 19.4% (inactive) | –
36 | N#C/C(=C(/O)Cc1cccc2ccccc12)c1nc2ccccc2s1 | 13.7% (inactive) | –
37 | O=C(O)c1ccc(NN=CC2=C(N3CCOCC3)/C(=C/c3ccccc3)CC2)cc1 | 40.3% (inactive) | –
38 | NC(=O)C1(Nc2ccc([N+](=O)[O-])cc2)CCCC1 | -3% (inactive) | –
39 | COC1C(CO)OC(n2cnc3c(=S)nc(N)[nH]c32)C1O (stereo unspecified) | 21.9% (inactive) | –
40 | CC(C)(C)OC(=O)N/N=C/c1cn(-c2ccccc2)nc1-c1cccnc1 | -16.7% (inactive) | –
41 | O=C1N[C@H](Cc2ccccc2)C(=O)N[C@H]1Cc1cn(S(=O)(=O)c2ccccc2)c2ccccc12 | 8.46% (inactive) | –
42 | CC(NC(=O)COC(=O)Cn1cc(C(F)(F)F)ccc1=O)c1ccccc1 (stereo unspecified) | 15.9% (inactive) | –
43 | CCOc1ccc(CNC(=O)C2CCCN(c3nnc(C)c4c(C)n(-c5ccccc5)nc34)C2)cc1 (stereo unspecified) | -15.1% (inactive) | –
44 | COc1ccccc1OCc1ccc(C(=O)N2CCN(C)CC2)o1 | 10.2% (inactive) | –

Row | SMILES | activity change, negative = inhibition | Potency
45 | O=C(COC(=O)c1ccccn1)NNC(=O)c1ccc(Br)cc1 | 12.5% (inactive) | –
46 | COc1ccccc1C(=O)OCC(=O)Nc1cccc(S(=O)(=O)NC2=NCCCCC2)c1 | 2.1% (inactive) | –
47 | CCN(CC)S(=O)(=O)c1ccc(Cl)c(NC(=O)c2ccncc2)c1 | -20.9% (inactive) | –
48 | O=C(OCC(=O)N1CCCC1)c1ccc(Cl)nc1 | 0.0144% (inactive) | –
49 | Cc1nc2ccc(NC(=O)C3CCCCC3)cc2s1 | 15.5% (inactive) | –
50 | CC(=O)Nc1cccc(NC(=O)c2ccc3c(c2)CCN3S(C)(=O)=O)c1 | 11.1% (inactive) | –
51 | COc1ccc(S(=O)(=O)NCCOc2ccccc2)cc1F | 1.65% (inactive) | –
52 | CN(C(=O)c1cccc(NC(=O)Cc2ccc([N+](=O)[O-])cc2)c1)C1CCC1 | – | 3.16 µM (active)
53 | CCN(C(=O)CSc1nnc(-c2ccc(OC(F)F)cc2)n1N)C1CCS(=O)(=O)C1 (stereo unspecified) | 24.5% (inactive) | –
54 | Cc1ccc(NC(=O)C/C(N)=N/O)cc1Cl | -10.7% (inactive) | –
55 | CCN(CC)S(=O)(=O)c1ccc(N(C)Cc2ccc(C(F)(F)F)cc2)nc1 | – | 14.1 µM (active)
56 | O=C(Nc1ccn(CCCNCc2ccc3[nH]ccc3c2)c(=O)n1)OCc1ccccc1 | 5.42% (inactive) | –
57 | O=C(NC1CCCCC1)c1cc([N+](=O)[O-])ccc1N1CCOCC1 | -8.15% (inactive) | –
58 | CC(OC(=O)/C=C/c1ccccc1)C(=O)Nc1ccc(C(N)=O)cc1 (stereo unspecified) | 17.8% (inactive) | –
59 | COc1ccc(-c2nn(-c3ccccc3)cc2C(=O)Nc2nccs2)cc1OC | – | 2.51 µM (active)
60 | C[C@H](O)[C@@H]1C(=O)N2CCc3ccc(N4CCOCC4)cc3[C@@H]2C[C@@H]1N(C)C(=O)C(C)(C)C | -22.9% [at 8.37 µM] (inactive) | –
61 | CC(OC(=O)CCCOc1ccccc1)C(=O)Nc1ccc(Cl)cn1 (stereo unspecified) | 18.5% (inactive) | –
62 | OCCCNc1nccc(-c2cc(Nc3cccc(Cl)c3)ncn2)n1 | – | 2.82 µM (active)
63 | CCNS(=O)(=O)c1ccc(CCC(=O)N2CCN(c3cc(Cl)ccc3C)CC2)cc1 | – | 11.2 µM (active)
64 | CCC(C)(C)n1nnnc1C(c1ccccc1OC)N1CCSCC1 (stereo unspecified) | 2.53% (inactive) | –
65 | CC(C)(C)S(=O)(=O)N1Cc2cc(CO)cc(CCO)c2[C@H]1CCO | 13.6% (inactive) | –
66 | Cc1ccc(N(CC(=O)Nc2cccc(N(C)S(C)(=O)=O)c2)S(C)(=O)=O)cc1 | -11.3% (inactive) | –

Row | SMILES | activity change, negative = inhibition | Potency
67 | COc1cc(OC)cc(C(=O)NNC(=O)CNC(=O)c2ccc(Br)o2)c1 | 10.2% (inactive) | –
68 | CN(C)CCN(C(=O)CN1C(=O)c2ccccc2C1=O)c1nc2cc3c(cc2s1)OCCO3 | 12.9% (inactive) | –
69 | Cc1ccc2nc(-c3ccc(NC(=O)c4cccnc4)cc3)oc2c1 | – | 10 µM (active)
70 | CCC(C)(C)n1nnnc1C(c1cccs1)N1CCN(Cc2ccccc2)CC1 (stereo unspecified) | -14.5% (inactive) | –
71 | CCN1CCN(C(=O)N(Cc2ccc(Cl)cc2)S(=O)(=O)c2ccc(C)cc2)CC1 | 13.5% (inactive) | –
72 | Cc1c(C(=O)Nc2ccccn2)oc2ccc(Br)cc12 | -2.03% (inactive) | –
73 | O=c1[nH]c(SCc2cccc(F)c2)nc2ccccc12 | -6.28% (inactive) | –
74 | Fc1ccc2[nH]c3c(N4CCN(Cc5ccc6c(c5)OCO6)CC4)ncnc3c2c1 | – | 2.51 µM (active)
75 | C[C@@H]1C[C@@H]2O[C@H]2/C=C\C=C\C(=O)Cc2c(Cl)c(O)cc(O)c2C(=O)O1 | – | 3.16 µM (active)
76 | CCn1c(COc2ccccc2)nnc1SCC(=O)Nc1ccc2c(c1)OCCO2 | 6% (inactive) | –
77 | COCCn1c(SCc2nc3cc(OC)c(OC)cc3c(=O)[nH]2)nnc1-c1ccncc1 | 21.9% (inactive) | –
78 | O=C(OCC(=O)N1CCCCCC1)c1ccc(Br)c(S(=O)(=O)N2CCOCC2)c1 | -0.643% (inactive) | –
79 | O=S(=O)(Nc1cc(Cl)ccc1N1CCOCC1)c1ccccc1Cl | -5.1% (inactive) | –
80 | CCOc1ccc(NC(=O)CN(C)C(=O)CSc2ccccc2)cc1OCC | -2.17% (inactive) | –
81 | O=C(COC(=O)c1cc(S(=O)(=O)N2CCOCC2)ccc1F)NC1CC1 | 20.7% (inactive) | –
82 | O=C(NCc1ccccc1Cl)c1ccc2c(=O)n(CC3CCCO3)c(=S)[nH]c2c1 (stereo unspecified) | – | 6.31 µM (active)
83 | O=C(C1CCCO1)N1CCN(C(=S)Nc2cccc(Cl)c2)CC1 (stereo unspecified) | 14.7% (inactive) | –
84 | c1ccc2c(c1)CSc1sccc1C2=C1CCNCC1 | – | 15.8 µM (active)
85 | CC(C)(C)C(=O)COC(=O)c1cc(S(=O)(=O)N2CCCCC2)ccc1N1CCOCC1 | -3.73% (inactive) | –
86 | O=C(Nc1nc(-c2ccncc2)cs1)C1COc2ccccc2O1 (stereo unspecified) | -28% (inactive) | –
87 | Cc1c(Cl)c([N+](=O)[O-])nn1Cc1ccc(C(=O)N/N=C\c2cc(Cl)ccc2O)o1 | – | 12.6 µM (active)
88 | c1ccc(C(=NNc2nc3ccccc3s2)c2ccccn2)cc1 | – | 1.58 µM (active)

Row | SMILES | activity change, negative = inhibition | Potency
89 | CC(=O)CC(CC(=O)NC1CCCCC1)c1ccccc1 (stereo unspecified) | 4.7% (inactive) | –
90 | CCN(CC)C(CNC(=O)CSc1nnnn1-c1cccc(F)c1)c1ccco1 (stereo unspecified) | – | 25.1 µM (active)
91 | COc1ccc(OCc2cccc(C(=O)N3CCCC3)c2)cc1 | -19.1% (inactive) | –
92 | CCC(=O)N1CCc2cc(Br)c(S(=O)(=O)NCCN3CCCCC3CC)cc21 (stereo unspecified) | 0.826% (inactive) | –
93 | CNC(=O)c1cc2c(ccc3ccccc32)oc1=N | 3.09% (inactive) | –
94 | COc1ccc(/C=C(\NC(=O)c2ccccc2)C(=O)NCCN2CCOCC2)cc1OC | 11.8% (inactive) | –
95 | Cc1ccc(NC(=O)c2cccc(S(=O)(=O)N3CCCc4ccccc43)c2)nc1 | – | 10 µM (active)
96 | Cc1ccc(NC(=O)C2CC(=O)N(c3ccc4c(c3)OCCO4)C2)cc1S(=O)(=O)N1CCCCCC1 (stereo unspecified) | – | 10 µM (active)
97 | CCCOc1ccc(-c2nc(N)n[nH]2)cc1 | 9.2% (inactive) | –
98 | CCc1ccc(C(=O)C(C)OC(=O)CN2C(=O)NC3(CCCC3)C2=O)cc1 (stereo unspecified) | 11.3% (inactive) | –
99 | CC(c1nnc(SCC(=O)Nc2sccc2C#N)n1-c1ccc(Cl)cc1)N(C)C (stereo unspecified) | – | 22.4 µM (active)
100 | Cc1ccc(C)c(NC(=O)CN(C)C(=O)c2ccc3ncsc3c2)c1 | 36.6% (inactive) | –
101 | Cc1csc(=O)n1CC(=O)OCC(=O)N(CC(C)C)c1c(N)n(Cc2ccccc2)c(=O)[nH]c1=O | 0.0195% (inactive) | –
102 | Cn1c(Nc2cccc(Cl)c2)nc2ccccc21 | -15.3% (inactive) | –
103 | CC(=O)Nc1ccc(C(=O)NNC(=O)CCCCC(=O)NNC(=O)c2ccc(NC(C)=O)cc2)cc1 | 10.3% (inactive) | –
104 | O=C(CCNS(=O)(=O)c1ccccc1C(F)(F)F)Nc1ccncc1 | 8.22% (inactive) | –
105 | Cc1ccc(C)c(NC(=O)COC(=O)c2nn(C)c(=O)c3ccccc23)c1 | 22.1% (inactive) | –
106 | O=C(CCl)Nc1ccc(Sc2ccc(NC(=O)CCl)cc2)cc1 | – | 3.98 µM (active)
